Compound activity: PubChem, National Center for Advancing Translational Sciences (NCATS)
An excerpt weighted towards active compounds, which were near 6.8% of everything screened.
KB-V1 MDR tox – kills drug-selected multidrug resistant KB-V1 cells. Potency, µM (highest dose often 46.1 µM), actives largely listed as cytotoxic. 400,000 tested, 3.4% active. KB-V1 MDR cells viability, CellTiter-Glo, 72 h; further: on the % scale 0 is the no-effect control and ±100 the full control effect; nearly all actives have a fitted effect of over 60% in size
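Cytotoxicity toward P-gp-expressing KB-V1 cells was determined as loss of CellTiter-Glo luminescence after 72 h at 37 degrees C. Compounds were tested in quantitative HTS format across a concentration range, with curves fitted to normalized data.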
PINK1 expr mod – PINK1 expression modulation. PINK1 immunofluorescence, high-content cytometry, 24 h. Potency, µM (doses to about 76.6 µM), for inactives: at the top dose activation (PINK1 increase), hits mostly activators. AID 624263. 410,000 tested, 0.2% active; active means well fitted activation curve with a large enough effect; inconclusive means small, poorly fitted or top-dose-only effect; cell line not stated here; further: % of control where 0% means no effect; nearly all actives have a fitted effect of over 65% in size
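Stable cell line treated 24 h with compounds at 5 concentrations (CCCP controls), then fixed and immunostained for PINK1 plus nuclear and cell stains; PINK1 immunofluorescence quantified by laser-scanning microplate cytometry.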
SW480 rereplic – induces DNA re-replication in SW480 colon adenocarcinoma cells | SW480 DNA re-replication, Hoechst DNA content imaging, 48 h | Potency, µM (highest dose often 46.1 µM), without a hit: at the top dose re-replication activation, hits mostly activators | AID 624297 | 340,000 tested, 1.8% active; further: % of control where 0% means no effect; nearly all actives have a fitted effect of over 55% in size
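Treated cells incubate 48 hr (37 C, 5% CO2), are stained 40 min with Hoechst, and nuclear fluorescence is enumerated; a rise in nuclei with high DNA signal marks re-replication.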
MCF10A rereplic – induces DNA re-replication in MCF 10a normal breast cells; MCF 10A DNA re-replication, Hoechst nuclear intensity, 48 h; Potency, µM (doses to about 46.1 µM), for the others: at the top dose activity, positive = re-replication, hits mostly activators; 350,000 tested, 2.9% active; AID 624296; further: % of control where 0% means no effect; nearly all actives have a fitted effect of over 50% in size
KB-3-1 cytotox – KB-3-1 parental cell cytotoxicity; KB-3-1 viability, CellTiter-Glo ATP luminescence, 72 h; Potency, µM (doses to about 46.1 µM), hits mostly cytotoxic; 400,000 tested, 1.4% active; further: on the % scale 0 is the no-effect control and ±100 the full control effect; nearly all actives have a fitted effect of over 60% in size
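Parental KB-3-1 viability, qHTS format: 72 h compound exposure, 37 °C; CellTiter-Glo; media-only wells and DMSO plates as controls; concentration-effect fits on corrected data.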
PTAP TSG101 blk – blocks PTAP/TSG101 interaction to inhibit HIV-1 budding. Fluorescence polarization, FITC-PTAP peptide / Tsg101 binding. Potency, µM (top dose mostly 115 µM), inactives show at the highest dose activity change, negative = inhibition, actives largely listed as inhibitors. 340,000 tested, under 10 active. AID 493005; active means well fitted inhibition curve with a large enough effect in the main read-out, with a control signal flat, not every such curve was filed as active; inconclusive means small, poorly fitted or top-dose-only effect, or effect the other way, or a change in a side signal; inactive means no such curve, though single readings can be large or run the other way; further: % of control where 0% means no effect
Target sequence (Q99816 whole entry, looked up): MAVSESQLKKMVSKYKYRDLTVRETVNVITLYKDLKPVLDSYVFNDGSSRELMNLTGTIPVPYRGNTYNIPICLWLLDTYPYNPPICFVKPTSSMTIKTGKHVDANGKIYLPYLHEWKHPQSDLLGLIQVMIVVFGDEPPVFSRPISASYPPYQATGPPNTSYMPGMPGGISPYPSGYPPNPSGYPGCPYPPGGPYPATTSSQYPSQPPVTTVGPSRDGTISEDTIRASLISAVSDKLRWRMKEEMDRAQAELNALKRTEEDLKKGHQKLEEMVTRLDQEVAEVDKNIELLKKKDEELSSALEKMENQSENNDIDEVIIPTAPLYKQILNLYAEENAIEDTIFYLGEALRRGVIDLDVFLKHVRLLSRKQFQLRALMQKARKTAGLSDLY
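Compounds were pin-transferred onto Tsg101 binding domain (10 uM final) in HEPES pH 7.5 buffer, then FITC-PTAP peptide was added at 50 nM final. After 20 min at RT, polarization reported peptide displacement across a qHTS concentration series.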
An asterisk follows results filed as active; i = inactive; ? = inconclusive; . = no result given; ! = a repeat was not active; [ ] = dose if it differs, or a comment. Unless noted, the call rests on the fitted dose curve; in most records, active means well fitted curve in the direction sought with a large enough effect; inconclusive means small, poorly fitted or top-dose-only effect, or another doubt; inactive means no such curve, though single readings can be large; an effect the other way counts as inactive or inconclusive. Potency means the concentration at half of the fitted maximal effect.

SMILES	KB-V1 MDR tox	PINK1 expr mod	SW480 rereplic	MCF10A rereplic	KB-3-1 cytotox	PTAP TSG101 blk
NNC(=O)c1cc2cc(Oc3ccccc3)ccc2[nH]1	i	4%	5.8µM*	?	i	-4%
Cc1ccc(-c2onc(C)c2C)cc1S(=O)(=O)Nc1ccc(Cl)cn1	.	1%	.	.	.	.
OCCN1CCN(C2Cc3cc(Cl)ccc3Sc3ccc(Cl)cc32)CC1 (stereo not given) (tested in a mixture with another compound)	?	3%	?	?	?	-1%
CC(=O)c1ccc(N2CCN(C(=S)Nc3cccc(Cl)c3)CC2)cc1	23µM*	14%	-23%	-3%	i	1%
COc1cccc(/C=C/c2ccc3cccc(O)c3n2)c1	?	3%	?	9%	?	-1%
COC(=O)c1scc(C#N)c1N/N=C(\C#N)S(=O)(=O)c1ccc(Cl)cc1	8.2µM*	?	-10%	13µM*	?	-14%
Cc1c(C(=O)NCC2COc3ccccc3O2)oc2ccc(S(=O)(=O)N3CC(C)CC(C)C3)cc12 (stereo not given)	?	.	?	24%	i	-7%
Cc1ccc2sc(N(CCCN(C)C)C(=O)c3ccc(S(=O)(=O)N4CCc5ccccc5C4)cc3)nc2c1C	i	6%	3.7µM*	?	i	1%
CS(=O)(=O)Nc1cccc(-c2nc(Nc3ccncc3)c3ccccc3n2)c1	.	1%	.	.	.	.
CCN(CC)CCNC(=O)c1cn(-c2ccccc2)nc1-c1cccs1	i	2%	3%	-12%	i	-2%
CCC(C)c1ccc(S(=O)(=O)N2CCN(CC(O)CN3CCOCC3)CC2)cc1 (stereo not given)	5.8µM*	1%	-6%	9%	i	1%
O=C(Nc1ccccc1N1CCCCC1)c1cccc([N+](=O)[O-])c1	?	-1%	3%	-3%	i	0%
Cc1ccsc1/C=N\NC(=O)Cn1nnc2ccccc21	?	0%	18µM*	?	?	-2%
CCOc1ccc(S(=O)(=O)N2CCN(C(=S)NCc3ccccc3)CC2)cc1	18µM*	0%	-2%	?	i	-1%
Cc1ccc2c(=O)cc(C(=O)N(Cc3ccccc3Cl)C3CCS(=O)(=O)C3)oc2c1 (stereo not given)	i	0%	.	.	i	.
C=CC[C@@H](CC(=O)N(CCO)Cc1ccccc1)C(=O)N[C@H](COC(=O)[C@@H](CC=C)CC(=O)OC(C)(C)C)Cc1c[nH]c2ccccc12	i	1%	8%	10µM*	i	-7%
Cn1cccc1/C=C1/SC(=O)N(CC(=O)N2CCCC2)C1=O	16µM*	1%	1%	-3%	i	1%
CC(C)CCn1c(SCc2cccc(F)c2)nc2ccsc2c1=O	.	0%	.	.	.	.
O=[N+]([O-])c1cc(F)c2cccnc2c1O	i	1%	?	?	?	-10%
COc1ccc(C)cc1S(=O)(=O)N1CCC(C)CC1	18µM*	10%[38.3 µM]	8%	4%	i	-4%
COc1cc(CNC2CCCc3ccccc32)cc(OC)c1OC (stereo not given)	i	2%	0%	6%	i	0%
CCOCCCNC(=O)Nc1cc(C(=O)NCc2ccc(C(C)C)cc2)ccc1N1CCCC1	i	-1%	.	.	i	.
Cn1cc(/C=C(\C#N)C(=O)Nc2cccc([N+](=O)[O-])c2)c2ccccc21	i	?	?	9.2µM*	?	8%
COc1ccc(N2CC(NC(=O)/C=C\c3ccc4c(c3)OCO4)CC2=O)cc1OC (stereo not given)	i	0%	.	.	i	.
CC(C)CCNC(=O)C(=O)Nc1c2c(nn1-c1ccc(Cl)cc1)CSC2	.	12%	.	.	.	.
SMILES	KB-V1 MDR tox	PINK1 expr mod	SW480 rereplic	MCF10A rereplic	KB-3-1 cytotox	PTAP TSG101 blk
COc1cc(NC(=O)CCCC(=O)OCC(F)(F)C(F)F)nc(OC)n1	i	-3%[38.3 µM]	?	23µM*	i	-7%
O=C1C=C(Nc2ccc(Cl)cc2)CC(c2ccccc2)C1 (stereo not given)	?	2%	?	16µM*	?	-3%
Cc1cccc(NC(=O)c2ccc(N3CCOCC3)c([N+](=O)[O-])c2)n1	?	1%	-16%	2%	i	1%
Cc1ccc(S(=O)(=O)NCCc2cn3c(C)csc3n2)cc1	.	1%	.	.	.	.
CC(=O)c1c(-c2ccccc2)[nH]c2ccccc12	7.3µM*	3%	?	16µM*	?	-2%
CNC(=O)CSc1nnc(-c2ccccn2)n1Cc1ccco1	i	0%	1%	5%	i	-4%
O=c1[nH]c2ccccc2nc1/C=C/c1ccc(F)cc1	i	0%	?	6.5µM*	i	?
CN(CCCN1CCOCC1)Cc1cn(C)nc1-c1ccccc1F	i	1%	-2%	-1%	i	0%
COc1ccc(S(=O)(=O)NCCc2sc3nc(-c4ccc(C)cc4)nn3c2C)cc1C	.	-1%	.	.	.	.
Cc1ccc(Cn2c(=O)n(Cc3ccco3)c(=O)c3oc4ccccc4c32)cc1	i	-1%	.	.	i	.
CC1=C([N+](=O)[O-])C(c2ccccc2)C2=C(N1)c1ccccc1C2=O (stereo not given)	4.6µM*	10%	?	?	0.82µM*	-2%
CCOc1c(C)cc(-c2ncccc2O)cc1C	13µM*!	41%[38.3 µM]	14%	12%	?	-1%
Cc1cc(CCCCCCCCc2cc(C)cc(=O)o2)oc(=O)c1	7.3µM*	6%	-8%	1%	i	0%
Cc1ccsc1/C=C1\SC(=S)N(CC2CCCO2)C1=O (stereo not given)	i	0%	-7%	-3%	i	0%
O=C(CSc1c2c(nc3cc(Cl)ccc13)CCCC2)NCCN1CCOCC1	i	12%	?	?	i	-2%
Cc1ccc(CN(C(=O)COc2ccc(C(C)(C)C)cc2)C2CCS(=O)(=O)C2)o1 (stereo not given)	.	0%	.	.	.	.
